Data published in PubChem BioAssay (NCATS).
Activity calls are given as the source filed them. The call rests on the fitted dose curve; in most records, active means well fitted activation curve with a large enough effect; inconclusive means small, poorly fitted or top-dose-only effect; inactive means no such curve, though single readings can be large or run the other way.

biological target: Cytochrome P450 3A4 (Homo sapiens) (UniProt P08684); assay: qHTS Assay for Activators of Cytochrome P450 3A4 (AID 885); conditions: recombinant CYP3A4, Luciferin-PPXE luminescence, 60 min; series mostly up to 57.1 µM; activity change, positive = activation: at the top concentration; further: nearly all actives have a fitted effect of over 65% in size
Method: NIH Molecular Libraries Screening Centers Network [MLSCN]
NIH Chemical Genomics Center [NCGC]
The P450 gene superfamily is involved in the metabolism and clearance of xenobiotics. This assay used human CYP3A4 to measure the dealkylation of luciferin-6' phenylpiperazinylyl (Luciferin-PPXE; […]) to luciferin. The luciferin is then measured by luminescence after the addition of a luciferase detection reagent. Luciferin-PPXE concentration in the assay was equal to its KM for CYP3A4. Inhibitors and some substrates limit the production of luciferin, and decrease measured luminescence; activators increase the production of luciferin and luminescence.
NCGC Assay Protocol Summary:
Two uL of enzyme and substrate mix (final concentrations: 20nM CYP3A4, 25uM Luciferin-PPXE, 200mM KPO4) were dispensed into a white, solid bottom 1536-well microtiter plate. 23nL of compound was transferred by a pin tool. The plate was incubated at RT for 10 min. Two uL of an NADPH regeneration solution (Promega supplied reagent) was dispensed and the reaction was allowed to continue for 60 min at RT. Then the reaction was stopped by reconstituted luciferin detection buffer. After another 20 min of incubation the plate was read on the ViewLux (Perkin Elmer) at 60 sec exposure and 2x2 binning. This protocol was carried out with Promega-Glo reagents and further information can be found at http://www.promega.com/tbs/tb325/tb325.pdf. Data were normalized to the to AC100 inhibition (57 uM ketoconazole).
Keywords: P450, CYP2D6, Luciferase, MLSMR, MLSCN, NIH Roadmap, qHTS, NCGC

Cytochrome P450 3A4 (Homo sapiens), sequence (P08684 whole entry, looked up): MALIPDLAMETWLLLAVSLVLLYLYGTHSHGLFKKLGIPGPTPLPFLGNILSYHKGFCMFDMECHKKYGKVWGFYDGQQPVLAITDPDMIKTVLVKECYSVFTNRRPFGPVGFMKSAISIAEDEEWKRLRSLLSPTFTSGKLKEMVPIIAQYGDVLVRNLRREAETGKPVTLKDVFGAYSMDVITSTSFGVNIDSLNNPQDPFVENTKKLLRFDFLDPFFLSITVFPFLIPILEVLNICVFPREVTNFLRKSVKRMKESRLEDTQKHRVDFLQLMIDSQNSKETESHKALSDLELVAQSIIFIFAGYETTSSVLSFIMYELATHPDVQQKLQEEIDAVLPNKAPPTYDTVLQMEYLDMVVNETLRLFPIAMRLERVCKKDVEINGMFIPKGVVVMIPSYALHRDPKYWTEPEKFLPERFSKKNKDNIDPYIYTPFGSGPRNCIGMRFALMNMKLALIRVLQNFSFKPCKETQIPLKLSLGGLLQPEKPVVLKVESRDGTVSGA

Compound	activity change, positive = activation	outcome
CCCNC(=O)NS(=O)(=O)c1ccc(Cl)cc1	-38.3% (inactive)	
O=c1cc(-c2ccc(O)cc2)oc2cc(O)cc(O)c12		inactive
O=c1c(O)c(-c2ccc(O)cc2)oc2cc(O)cc(O)c12	-62.6% (inactive)	
COc1ccc(-c2coc3cc(O)ccc3c2=O)cc1	-59.3% (inactive)	
COCCCCC(=NOCCN)c1ccc(C(F)(F)F)cc1		inactive
O=c1cc(-c2ccccc2)oc2cc(O)c(O)c(O)c12	-77.2% (inactive)	
c1cc(-c2sc(-c3ccncc3)c(-c3ccncc3)c2-c2ccncc2)ccn1	-102% [at 11.4 µM] (inactive)	
O=c1cc(-c2ccccc2)oc2cc(O)cc(O)c12		inactive
O=c1c(-c2ccc(O)cc2)coc2cc(O)ccc12	-57.2% (inactive)	
COc1cccc(-c2cc(=O)c3ccccc3o2)c1N	-63.6% (inactive)	
c1ccc2c(Cc3c[nH]c4ccccc34)c[nH]c2c1	-42% (inactive)	
O=C(O)c1cc(O)c2c(c1)C(=O)c1cccc(O)c1C2=O	-34.8% (inactive)	
Clc1ccc(Cn2c(CN3CCCC3)nc3ccccc32)cc1	-95.2% (inactive)	
CS(=O)c1ccc(-c2nc(-c3ccc(F)cc3)c(-c3ccncc3)[nH]2)cc1 (stereo unspecified)	-92.9% (inactive)	
O=C1C(Cl)=C(NCCN2CCOCC2)C(=O)c2ncccc21	-118% (inactive)	
COc1ccc(-c2coc3cc(O)cc(O)c3c2=O)cc1	-95.1% (inactive)	
